Data taken from PubChem BioAssay (Tox21).
Inconclusive results are not listed. Some structures have more than one record in an assay (separate samples or runs), and their calls can disagree. Active and inactive are the calls of the source. Unless noted, calls come from the whole dose curve.

Experiments:
[1] = Nuclear factor erythroid 2-related factor 2/antioxidant responsive element (Nrf2/ARE) small molecule agonists: qHTS cell viability counter screen in human keratinocytes (AID 1919968; active = well fitted curve in the direction sought with a large enough effect in the repeat runs; an effect the other way counts as inactive or inconclusive; note: nearly all actives have a fitted effect of over 55% in size)
Procedure, shortened: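 HaCaT ARE reporter line, 1,500 cells/well; 5 h settle, 37 C/5% CO2; cpd in DMSO pinned; 23 h exposure; CellTiter-Fluor, 1 h; fluorescence.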

[2] = Nuclear factor erythroid 2-related factor 2/antioxidant responsive element (Nrf2/ARE) small molecule agonists: luciferase reporter gene qHTS assay in human keratinocytes (AID 1919969); note: nearly all actives have a fitted effect of over 35% in size
[3] = molecular target: Gonadotropin-releasing hormone receptor (Homo sapiens) (UniProt P30968); experiment: Human gonadotropin-releasing hormone receptor (GnRHR) small molecule agonists, calcium flux assay in GnRHR-HEK293 cells (AID 1920063); note: nearly all actives have a fitted effect of over 35% in size
Gonadotropin-releasing hormone receptor (Homo sapiens), sequence (P30968 whole entry, looked up): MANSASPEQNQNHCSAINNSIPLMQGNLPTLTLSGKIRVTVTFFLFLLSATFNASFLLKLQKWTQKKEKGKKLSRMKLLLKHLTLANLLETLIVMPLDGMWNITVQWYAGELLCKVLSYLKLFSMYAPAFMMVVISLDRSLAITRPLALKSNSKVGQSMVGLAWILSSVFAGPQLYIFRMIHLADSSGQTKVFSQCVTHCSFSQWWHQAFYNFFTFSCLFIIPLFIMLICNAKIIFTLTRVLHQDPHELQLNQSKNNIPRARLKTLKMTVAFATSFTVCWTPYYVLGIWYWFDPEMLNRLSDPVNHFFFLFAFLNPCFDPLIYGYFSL
Procedure, shortened: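 GnRHR-HEK293, 1500 cells/well, 18 h 37 C/5% CO2; Ca dye 1 h 37 C; cpd pinned (DMSO), agonist mode; kinetic FL 480/540, 3 min, 1 s reads; 15 conc, n=3.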

[4] = molecular target: KiSS-1 receptor (Homo sapiens) (UniProt Q969F8); experiment: Human kisspeptin (KISS1R) small molecule agonists, calcium flux assay in KISS1R-HEK293 cells (AID 1920064; active = well fitted curve in the direction sought with a large enough effect in the repeat runs; an effect the other way counts as inactive or inconclusive)
KiSS-1 receptor (Homo sapiens), sequence (Q969F8 whole entry, looked up): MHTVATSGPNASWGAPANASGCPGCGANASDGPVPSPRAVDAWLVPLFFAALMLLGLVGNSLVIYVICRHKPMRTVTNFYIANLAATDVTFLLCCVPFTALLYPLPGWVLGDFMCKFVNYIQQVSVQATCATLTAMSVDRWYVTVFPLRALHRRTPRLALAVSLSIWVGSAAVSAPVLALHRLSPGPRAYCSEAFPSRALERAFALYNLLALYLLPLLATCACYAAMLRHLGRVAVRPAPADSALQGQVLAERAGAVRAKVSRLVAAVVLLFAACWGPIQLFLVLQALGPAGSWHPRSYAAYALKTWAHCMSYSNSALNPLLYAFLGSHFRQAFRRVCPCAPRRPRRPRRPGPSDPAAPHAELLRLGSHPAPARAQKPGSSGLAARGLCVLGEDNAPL
Procedure, shortened: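 Stable human KISS1R HEK293 line; 18 h plating, 37 C/5% CO2; calcium dye 1 h 37 C; compound pin transfer; kinetic fluorescence Ex/Em 480/540, 3 min.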

[5] = G protein-coupled receptor (GPCR) small molecule agonists, calcium flux assay: HEK293 wild type cell line counter screen (AID 1920065)
Procedure, shortened: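 Kinetic fluorescence at Ex/Em 480/540, recorded every second over 3 min, served as the read-out after compound addition. Each compound was tested at 15 concentrations in triplicate on cells pre-loaded with calcium dye for 1 h.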

[6] = p53 small molecule agonists, cell-based qHTS assay with human liver microsomes (AID 1963577);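 note: p53 response element beta-lactamase reporter cells with liver microsomes plus NADPH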
Procedure, shortened: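 HLM-supplemented p53RE-bla reporter assay: 16 h compound exposure at 37 C, microsomes and NADPH each 0.5 mg/mL final, read by fluorescence intensity.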

[7] = p53 small molecule agonists, cell-based qHTS assay with rat liver microsomes (AID 1963578)
Procedure, shortened: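 Quantitative HTS of the Tox21 10K library: p53RE-bla cells, rat liver microsomes plus NADPH at 0.5 mg/mL final each, 16 h at 37 C, beta-lactamase fluorescence detection.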

[8] = p53 small molecule agonists, cell-based qHTS assay with human liver microsomes: qHTS cell viability counter screen (AID 1963579); note: nearly all actives have a fitted effect of over 45% in size
Procedure, shortened: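 Viability of p53RE-bla cells is measured as CellTiter-Glo luminescence following a 16 h, 37 C incubation with compound, liver microsomes from human donors and NADPH.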

[9] = p53 small molecule agonists, cell-based qHTS assay with rat liver microsomes: qHTS cell viability counter screen (AID 1963580); note: nearly all actives have a fitted effect of over 45% in size
Procedure, shortened: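 p53RE-bla HCT-116 cells (4,000/well) rested 5 h at 37 C, then given Tox21 compounds in DMSO with rat liver microsomes (0.5 mg/mL final) plus NADPH (0.5 mg/mL final) for 16 h at 37 C. Viability read by CellTiter-Glo luminescence after 30 min at room temperature.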

[10] = p53 small molecule agonists, cell-based qHTS assay: qHTS cell viability counter screen (AID 1963581); note: nearly all actives have a fitted effect of over 45% in size
Procedure, shortened: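 HCT-116 p53RE-bla cells, 4,000/well, plated 5 h before compound pin transfer; 16 h at 37 C; bla substrate 2 h RT; then CellTiter-Glo, 30 min RT, luminescence.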

[11] = p53 small molecule agonists, cell-based qHTS assay (AID 1963582; active = well fitted activation curve with a large enough effect in the signal ratio in the repeat runs, not every such curve was filed as active; the % refers to the signal ratio)
Procedure, shortened: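 Reporter line: p53RE-bla. Pre-incubation 5 h, 37 C, 5% CO2; compound (DMSO, pin tool) 16 h, 37 C; B/G FRET substrate 2 h RT; fluorescence intensity read.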

[12] = molecular target: 5-hydroxytryptamine receptor 2A (Homo sapiens) (UniProt P28223); experiment: 5-hydroxytryptamine receptor 2A (HTR2A) small molecule antagonists, cell-based qHTS assay (AID 1963586); note: nearly all actives have a fitted effect of over 45% in size
5-hydroxytryptamine receptor 2A (Homo sapiens), sequence (P28223 whole entry, looked up): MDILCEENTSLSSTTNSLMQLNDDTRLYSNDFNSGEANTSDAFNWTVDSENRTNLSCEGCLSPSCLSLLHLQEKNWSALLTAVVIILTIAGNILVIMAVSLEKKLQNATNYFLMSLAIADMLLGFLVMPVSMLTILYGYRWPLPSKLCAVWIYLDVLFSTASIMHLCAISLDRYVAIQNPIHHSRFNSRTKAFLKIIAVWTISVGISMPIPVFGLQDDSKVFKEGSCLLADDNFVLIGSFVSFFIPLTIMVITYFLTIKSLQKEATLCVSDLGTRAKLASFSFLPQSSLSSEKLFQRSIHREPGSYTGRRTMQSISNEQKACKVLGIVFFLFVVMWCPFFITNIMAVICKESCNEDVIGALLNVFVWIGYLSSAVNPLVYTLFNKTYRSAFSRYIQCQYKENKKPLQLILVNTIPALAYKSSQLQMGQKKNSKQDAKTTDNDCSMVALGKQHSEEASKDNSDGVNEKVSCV
Procedure, shortened: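 Antagonist-mode intracellular calcium assay: DOI (4 nM) added after 5 min compound pre-incubation at room temperature to dye-loaded HTR2A-CHO cells. Fluorescence followed for 3 min, sampled every second.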

[13] = molecular target: 5-hydroxytryptamine receptor 2A (Homo sapiens) (UniProt P28223); experiment: 5-hydroxytryptamine receptor 2A (HTR2A) small molecule agonists, cell-based qHTS assay (AID 1963587); note: nearly all actives have a fitted effect of over 30% in size
Procedure, shortened: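 HTR2A-CHO cells, plated 18 h at 37 C/5% CO2, dye-loaded 1 h at 37 C; compounds in DMSO added by pin tool (agonist mode). Intracellular calcium flux read as kinetic fluorescence on FDSS over 2 min at 1 s intervals.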

[14] = molecular target: Muscarinic acetylcholine receptor M1 (Homo sapiens) (UniProt P11229); experiment: Cholinergic receptor muscarinic 1 (CHRM1) small molecule antagonists, cell-based qHTS assay (AID 1963588); note: nearly all actives have a fitted effect of over 40% in size; note: potency is the fitted concentration of half-maximal effect
Muscarinic acetylcholine receptor M1 (Homo sapiens), sequence (P11229 whole entry, looked up): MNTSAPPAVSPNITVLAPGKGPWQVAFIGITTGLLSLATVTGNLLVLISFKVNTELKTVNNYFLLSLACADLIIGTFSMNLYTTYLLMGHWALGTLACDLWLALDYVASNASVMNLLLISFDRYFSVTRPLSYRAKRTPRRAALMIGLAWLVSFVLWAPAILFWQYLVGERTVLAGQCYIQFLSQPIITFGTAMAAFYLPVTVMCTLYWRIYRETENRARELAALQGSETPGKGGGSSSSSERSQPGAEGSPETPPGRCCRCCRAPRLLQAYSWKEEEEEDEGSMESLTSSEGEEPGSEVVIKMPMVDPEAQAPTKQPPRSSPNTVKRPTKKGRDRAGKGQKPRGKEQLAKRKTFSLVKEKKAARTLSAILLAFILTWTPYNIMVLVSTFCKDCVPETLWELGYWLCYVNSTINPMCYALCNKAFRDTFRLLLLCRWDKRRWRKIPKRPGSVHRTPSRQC
Procedure, shortened: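 CHRM1-CHO calcium-flux assay, antagonist mode. Cells were seeded 18 h, dye-loaded 1 h at 37 C and given compound for 5 min at RT, then acetylcholine was added at 50nM. FDSS fluorescence was read 3 min; 15 concentrations, three runs.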

[15] = molecular target: Muscarinic acetylcholine receptor M1 (Homo sapiens) (UniProt P11229); experiment: Cholinergic receptor muscarinic 1 (CHRM1) small molecule agonists, cell-based qHTS assay (AID 1963589); note: nearly all actives have a fitted effect of over 35% in size
Procedure, shortened: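 Human M1 in stable CHO line; 18 h plating, 1 h dye load 37 C; cpd added (agonist mode); Ca2+ fluorescence kinetic read, 1 s intervals; 15 conc, 3 runs.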

[16] = cAMP Responsive Elements (CRE) small molecule agonists, cell-based qHTS assay (AID 1963590)
Procedure, shortened: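 HEK 293T CRE-bla, 2,000 cells/well, 18 h preincubation 37 C/5% CO2; cpds (DMSO) pinned, 3 h; LiveBLAzer B/G FRET substrate, 2 h RT.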

[17] = molecular target: D(2) dopamine receptor (Homo sapiens) (UniProt P14416); experiment: Dopamine D2 receptor (DRD2) small molecule agonists, cell-based qHTS assay (AID 1963594); note: nearly all actives have a fitted effect of over 35% in size
D(2) dopamine receptor (Homo sapiens), sequence (P14416 whole entry, looked up): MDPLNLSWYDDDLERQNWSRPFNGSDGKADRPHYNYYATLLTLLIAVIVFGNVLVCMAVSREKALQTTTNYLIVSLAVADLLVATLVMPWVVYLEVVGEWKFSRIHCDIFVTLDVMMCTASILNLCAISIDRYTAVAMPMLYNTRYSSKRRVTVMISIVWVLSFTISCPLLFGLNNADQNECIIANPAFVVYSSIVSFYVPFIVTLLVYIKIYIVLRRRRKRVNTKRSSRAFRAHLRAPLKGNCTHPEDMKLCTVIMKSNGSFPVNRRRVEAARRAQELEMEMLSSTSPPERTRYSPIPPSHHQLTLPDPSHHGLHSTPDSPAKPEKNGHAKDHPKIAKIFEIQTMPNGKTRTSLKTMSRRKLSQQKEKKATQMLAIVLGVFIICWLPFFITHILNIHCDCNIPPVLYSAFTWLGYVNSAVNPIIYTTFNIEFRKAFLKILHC
Procedure, shortened: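 HEK293 cells stably expressing DRD2 were cultured 24 h at 37 C, then given Ro20-1724 (0.1 mM final) and compounds for 10 min at room temperature. NKH477 (200nM) was then added for 30 min. cAMP was read by HTRF.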

[18] = molecular target: D(2) dopamine receptor (Homo sapiens) (UniProt P14416); experiment: Dopamine D2 receptor (DRD2) small molecule antagonists, cell-based qHTS assay (AID 1963595; active = well fitted inhibition curve with a large enough effect in the signal ratio in the repeat runs, with a control signal flat; the % refers to the signal ratio)
Procedure, shortened: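 Antagonism was scored as restored cAMP in HEK293-DRD2 cells. These cells were stimulated with 200 nM NKH477 and 12 nM quinpirole for 30 min at room temperature, in the presence of 0.1 mM Ro20-1724.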

[19] = cAMP Responsive Elements (CRE) small molecule antagonists, cell-based qHTS assay (AID 1963591; active = well fitted inhibition curve with a large enough effect in the signal ratio in the repeat runs, not every such curve was filed as active; the % refers to the signal ratio)
Procedure, shortened: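 Beta-lactamase reporter read by FRET substrate (LiveBLAzer B/G) after 2 h at room temperature. CRE-bla HEK293T cells had received compound plus 0.25 uM (final) NKH477 for 3 h at 37 °C.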

[20] = molecular target: Beta-2 adrenergic receptor (Homo sapiens) (UniProt P07550); experiment: Adrenergic beta2 receptor (ADRB2) small molecule antagonists, cell-based qHTS assay (AID 1963592); note: nearly all actives have a fitted effect of over 50% in size; note: potency is the fitted concentration of half-maximal effect
Beta-2 adrenergic receptor (Homo sapiens), sequence (P07550 whole entry, looked up): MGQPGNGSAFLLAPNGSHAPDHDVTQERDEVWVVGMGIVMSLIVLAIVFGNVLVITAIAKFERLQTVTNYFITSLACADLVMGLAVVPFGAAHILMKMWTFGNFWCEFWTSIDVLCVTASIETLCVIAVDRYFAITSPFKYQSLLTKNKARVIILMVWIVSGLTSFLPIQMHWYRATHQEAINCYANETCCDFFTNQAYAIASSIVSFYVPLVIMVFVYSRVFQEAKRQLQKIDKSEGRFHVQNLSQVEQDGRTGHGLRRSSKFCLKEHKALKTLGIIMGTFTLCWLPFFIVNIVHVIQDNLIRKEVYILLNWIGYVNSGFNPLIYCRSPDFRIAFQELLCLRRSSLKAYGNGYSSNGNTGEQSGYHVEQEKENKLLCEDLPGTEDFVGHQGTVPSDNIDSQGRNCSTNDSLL
Procedure, shortened: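 Cells (CHO, stable ADRB2 overexpression) incubated 18-20hr at 37C; compounds added from DMSO; agonist mix (1nM isoproterenol, 100uM IBMX, 25uM Ro-20-1724) added; 0.5hr RT; d2-cAMP and anti-cAMP-cryptate added; 1hr RT; 665/615 nm read.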

Measured: Potency

CC(=O)C1(C)CC2=C(CCCC2(C)C)CC1C (stereo not given)
not listed: [19] | [20]
inactive: all other assays above

O=c1cccc[nH]1
not listed: [15]
inactive: all other assays above

C1CCSC1
not listed: [16]
inactive: all other assays above

CCOC(=O)c1ccc(O)c(O)c1
not listed: [15]
inactive: all other assays above

OCc1c2ccccc2cc2ccccc12
not listed: [15]
inactive: all other assays above

NCc1cccc(CN)c1
active: [14] 42.1 µM
not listed: [15]
inactive: all other assays above

CCCCOCCOCCOCCO
30.3 µM (active) and inactive: [20]
not listed: [16]
inactive: all other assays above

C=C1C[C@H]2[C@@H]3C=C(C)C4=CC(=O)CC[C@]4(C)[C@H]3CC[C@]2(C)[C@@]1(OC(C)=O)C(C)=O
not listed: [16] | [19]
inactive: all other assays above

ClC/C=C\CCl
not listed: [15]
inactive: all other assays above

C1CCCCC1
not listed: [19]
inactive: all other assays above

CCOC(=O)NCCC[Si](OCC)(OCC)OCC
not listed: [15]
inactive: all other assays above

O=C(O)c1cc(O)c(O)c(O)c1
not listed: [16] | [17]
inactive: all other assays above

CSc1ccc(C(=O)c2[nH]c(=O)[nH]c2C)cc1
not listed: [15]
inactive: all other assays above

COC(/C=C(\C)CCC=C(C)C)OC
not listed: [15]
inactive: all other assays above

C/C(Cl)=C/CCl
not listed: [16] | [17] | [18]
inactive: all other assays above
